Unmarked numbers belong to inactive results.
Legend:
[1] = system: Sporothrix brasiliensis CBS 133006; assay: growth inhibition relative to untreated control; higher = more growth inhibition (more antifungal activity), active = 80 or more; extreme values may be limits of the assay; settings: 1 µM; 48 h
Summary of the method: (§1)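 Before testing, the reference isolates were kept in brain heart infusion broth with 2% glucose at 36°C for 7 days to give yeast-form cells. These cells, at 1 x 10^5 CFU/ml, received library compounds at a final 1 μM and were held 48 h at 35°C in 5% CO2. Growth was checked by eye under an inverted light microscope and quantified spectrophotometrically in quadruplicate, and the value is percent growth inhibition versus untreated cells.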

[2] = system: Sporothrix schenckii ATCC 32286; assay: as above; settings: 1 µM; 48 h
Summary of the method: as §1

Compound | growth inhibition [1] [%] | growth inhibition [2] [%]
Cc1noc(C)c1COc1cccc(C(=O)N=c2[nH]cccc2C)c1 | 0 | 8.25
Cc1cc(NC(=O)c2ccc(S(=O)(=O)N(Cc3ccccc3)C(C)C)cc2)no1 | 18.2 | 2.75
CC1CCCCN1C(=O)NCCc1coc(-c2ccc(F)cc2)n1 (centres undefined) | 11 | 0
NCC(=O)N1CCn2c(nc(-c3ccccc3)c2Nc2ccc3c(c2)OCO3)C1 | 0 | 0.5
c1cc(C2=NCCN2)cc(-c2cc(-c3ccc(C4=NCCN4)cc3)no2)c1 | 5.5 | 0
c1ccc(Oc2ccc(-c3cncc(-c4ccc5[nH]ccc5c4)n3)cc2)cc1 | 8 | 12.5
CCn1ncc2c(NC3CCOCC3)c(CNC(=O)c3ccnn3C)c(C)nc21 | 4.25 | 0
Clc1ccc(-n2cc(COc3ccnc4ccccc34)nn2)cc1 | 13.5 | 10
COc1cccc(-c2cc3c(Nc4cccnc4)nccc3[nH]2)c1 | 4 | 5
c1ccc(C[C@@H]2CN(c3nccc(Oc4ccc(-n5ccnc5)cc4)n3)CCN2)cc1 | 10.2 | 9.5
C[C@]1(O)C[C@@H](c2nc(-c3ccc4ccc(-c5ccccc5)nc4c3)c3c(N)nccn32)C1 | 6 | 23
CC(C)C(C(=O)Nc1ccc(S(=O)(=O)N(C)C)cc1)c1ccc(Cl)cc1 (centres undefined) | 17.5 | 0.5
